Growth inhibition data for 37 compounds are collected here from PubChem BioAssay (NCI).

Assay [1] can be described thus: NCI Yeast Anticancer Drug Screen. Data for the rad50 strain (AID 155).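 Further: 0% = growth of vehicle-only cultures of the same strain.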 The settings on record: S. cerevisiae rad50 strain growth inhibition; at 50.0 µM; hits give high values. Summed up: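 A DNA repair-deficient yeast mutant serves as the test organism; compound-induced growth inhibition is calculated against vehicle-treated cells.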
Assay [2] in a line: NCI Yeast Anticancer Drug Screen. Data for the mec2-1 strain (AID 157). The settings on record: S. cerevisiae mec2-1 strain, at 50.0 µM, hits give high values. The essentials:
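Growth inhibition is read against vehicle-treated controls after compound exposure of the mec2-1 yeast strain, which is defective in DNA damage repair or cell cycle control.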

Assay [3] can be described thus: NCI Yeast Anticancer Drug Screen. Data for the sgs1 mgt1 strain (AID 161).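 Further: 0% = growth of cultures given vehicle only.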 Conditions: S. cerevisiae sgs1 mgt1 strain, at 50.0 µM, hits give high values. The essentials: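 This yeast growth screen uses a strain with defined DNA-repair lesions; compound-treated growth is compared with vehicle-treated growth.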
Assay [4] is described as follows: NCI Yeast Anticancer Drug Screen. Data for the cln2 rad14 strain (AID 165).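 Further: 0% = growth equal to vehicle treated cultures.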 The settings on record: S. cerevisiae cln2 rad14 strain, at 50.0 µM, hits give high values. Summed up:
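Growth inhibition, relative to vehicle-treated controls, is the read-out. The test organism is a yeast strain with defined genetic alterations, cln2 rad14.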

The nature of assay [5]: NCI Yeast Anticancer Drug Screen. Data for the bub3 strain (AID 167). The settings on record: S. cerevisiae bub3 mutant strain, at 50.0 µM, hits give high values. Summed up: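 Inhibition values come from growth of compound-treated mutant yeast normalised to vehicle-treated controls.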
The nature of assay [6]: NCI Yeast Anticancer Drug Screen. Data for the mlh1 rad18 strain (AID 175). Conditions: S. cerevisiae mlh1 rad18 strain growth inhibition; at 50.0 µM; hits give high values. Summed up:
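Cells of a genetically altered yeast strain, deficient in DNA damage repair, were treated with compound. Their growth was then compared with that of vehicle-treated cultures to give inhibition.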

Compounds without any hit were thinned out: in the full panel of roughly 79,000, 15% have a hit. A number with no mark means an inactive call. The source made the active and inactive calls. No stated cut-off is given here; in the data, active means growth inhibition above about 70%; inactive means the rest.

`COC(OC)c1cccc2c1C(=O)CCC1(O)c3ccccc3C1C2` (configuration not stated): the growth inhibition in assay [1] is -8.55%; in assay [2], -6.65%; in assay [3] it was -38.9%; in assay [4] it was -0.4%; in assay [5] it was -30.1%; in assay [6], -30.9%.
Turning to `CC(=O)Nc1cc(Cl)cc2[nH]c(C)nc12`, the growth inhibition in assay [1] is 17.1%; in assay [2] it was -3%; in assay [3] it was -0.6%; in assay [4], -0.25%; in assay [5] it was 12.8%; in assay [6] it was 37.4%.
In the case of `N=C1CCCS1`, the growth inhibition is -7.05% in assay [1]; -2.35% in assay [2]; -7.1% in assay [3]; -6.3% in assay [4]; -49.5% in assay [5]; -4.7% in assay [6].
Consider `C1CCC(NCSC2=NCCS2)CC1`, for which the growth inhibition in assay [1] was 36.5%; in assay [2], -4.7%; in assay [3], 0.05%; in assay [4], -29.8%; in assay [5], 7.95%; in assay [6], 1.9%.
Take `[N-]=[N+]=Nc1c(Cc2ccccc2)c(Cl)nc2ccccc12`: the growth inhibition in assay [1] is 40.5%; in assay [2] it was 57.9%; in assay [3], 62.5%; in assay [4], 53.7%; in assay [5], 65%; in assay [6], 40.8%.
`CC1CCC(CC(N)=O)C1(C)C` (configuration not stated): the growth inhibition in assay [1] is 11.8%; in assay [2], -7.15%; in assay [3], 2.75%; in assay [4], -22.2%; in assay [5], 2.85%; in assay [6] it was 0.35%.
Consider `COc1ccc(-c2nc3ccccc3[nH]2)cc1`, for which the growth inhibition in assay [1] was 16.4%; in assay [2], -2.7%; in assay [3], 1.7%; in assay [4], -4%; in assay [5], -21.5%; in assay [6], -3.1%.
`CC1c2ccccc2CC(CCN(C)C)c2ccccc21` (configuration not stated): the growth inhibition in assay [1] was 8.1%; in assay [2], -12.8%; in assay [3] it was 34%; in assay [4], 13.4%; in assay [5], 28.6%; in assay [6], -20.3%.
For `CCOC(=O)c1ccc(N(CC(=O)O)S(=O)(=O)c2ccc(C)cc2)s1`, the growth inhibition is 17.5% in assay [1]; -1% in assay [2]; 2.5% in assay [3]; 16.6% in assay [4]; 0.85% in assay [5]; -8.8% in assay [6].
Turning to `OCC1CCNCC1`, the growth inhibition in assay [1] is 22.1%; in assay [2], 12.1%; in assay [3] it was 0.1%; in assay [4], -1.15%; in assay [5], -3.2%; in assay [6] it was 32.2%.
With `COC(=O)C(NC(=O)C(C)N1C(=O)CCC(NS(=O)(=O)c2ccc(C)cc2)C1=O)C(C)C` (configuration not stated), the growth inhibition in assay [1] is 30.1%; in assay [2], 8%; in assay [3], 9.4%; in assay [4], 1.05%; in assay [5], 3.55%; in assay [6], 15.8%.
Regarding `CC(=O)N(C(=O)CC(=O)N1N=C(C)C(N=Nc2cccc([N+](=O)[O-])c2)C1=O)c1ccc(Cl)cc1` (configuration not stated), the growth inhibition was -10.3% in assay [1]; -4.5% in assay [2]; -5.9% in assay [3]; -11.2% in assay [4]; -15.1% in assay [5]; 2% in assay [6].
For the compound `N#CC1(N)c2ccccc2-c2ccccc21`, the growth inhibition in assay [1] is 34.8%; in assay [2], 1.95%; in assay [3], 3.4%; in assay [4], 9.65%; in assay [5], 3.65%; in assay [6], 4.8%.
For the compound `Cc1cc(N(CCC#N)CCC#N)ccc1/C(N=Nc1ccc([N+](=O)[O-])cc1)=N\NC(=O)c1cc(Cl)ccc1C(=O)c1ccccc1`, the growth inhibition in assay [1] is 9.3%; in assay [2] it was 3.15%; in assay [3], -15.7%; in assay [4], -4.25%; in assay [5], -22.4%; in assay [6], 7.7%.
As for `COc1ccc(C(C#N)CC(=O)c2ccccc2)cc1` (configuration not stated), the growth inhibition in assay [1] was 6.4%; in assay [2] it was 10.9%; in assay [3], 0.95%; in assay [4], 4.45%; in assay [5] it was -2.6%; in assay [6], -8.35%.
With `CN1CCC2(CC1)C(=O)N(Cc1ccccc1)C(=O)C2c1ccccc1` (configuration not stated), the growth inhibition in assay [1] was -9.95%; in assay [2] it was -6.95%; in assay [3] it was -6%; in assay [4], 6.05%; in assay [5], 3.4%; in assay [6], -13.4%.
Consider `CO[C@H]1C=CO[C@@]2(C)Oc3c(C)c(O)c4c(O)c(c(CN5CCN(C)CC5)c(O)c4c3C2=O)NC(=O)/C(C)=C\C=C[C@H](C)[C@H](O)C(C)[C@@H](O)C(C)[C@H](OC(C)=O)[C@@H]1C` (some centres not stated), for which the growth inhibition in assay [1] is -14.5%; in assay [2] it was -4.85%; in assay [3], -21.1%; in assay [4], 54%; in assay [5] it was -36.2%; in assay [6], -34.4%.
As for `CCOC(=O)c1ccc(-n2nc3nc(N)[nH]c(=O)c3n2)cc1`, the growth inhibition in assay [1] was -17.8%; in assay [2] it was -21.2%; in assay [3], -4.35%; in assay [4], -4.15%; in assay [5], -52.9%; in assay [6], -34.4%.
As for `Cc1ccc(C)c2c3c(sc12)CCCC3`, the growth inhibition in assay [1] was -7.85%; in assay [2], -5.4%; in assay [3] it was -7.15%; in assay [4], -17.2%; in assay [5] it was 0.45%; in assay [6], 2.95%.
Consider `CC(C)C(=O)C(F)(F)F`, for which the growth inhibition in assay [1] is 14.3%; in assay [2], 2.45%; in assay [3], -21.3%; in assay [4] it was 6.45%; in assay [5], 28.6%; in assay [6] it was -2.3%.
Regarding `CC(=O)OC1(C#N)CC2OC1C1N=NN(C(=O)OC(C)(C)C)C21` (configuration not stated), the growth inhibition in assay [1] was 18.2%; in assay [2] it was 2.15%; in assay [3] it was 4.8%; in assay [4], 21.8%; in assay [5], 16.1%; in assay [6] it was 19.2%.
As for `CC(=O)N(/C=C\C1=[N+](C)CCS1)c1ccccc1`, the growth inhibition is 10.2% in assay [1]; -10.4% in assay [2]; 20.4% in assay [3]; 18.9% in assay [4]; 18.1% in assay [5]; 12.7% in assay [6].
For the compound `CCC(=O)c1ccc2c(ccc3ccccc32)c1O`, the growth inhibition is -18.3% in assay [1]; -6.8% in assay [2]; -4.15% in assay [3]; -22.1% in assay [4]; 2.85% in assay [5]; -11.6% in assay [6].
For `CCC(CC)C(O)(C(=O)O)C(CC)CC`, the growth inhibition in assay [1] is 14.1%; in assay [2] it was 13.7%; in assay [3], 3.95%; in assay [4], 3.3%; in assay [5], 8.5%; in assay [6], 32.8%.
Turning to `C/C(=N\NC(=S)N1CCC(C)CC1)c1nccnc1C`, the growth inhibition in assay [1] was 6.1%; in assay [2], 7.85%; in assay [3], 11.4%; in assay [4], 28.1%; in assay [5], 8.95%; in assay [6], 17.7%.
As to `CSc1n[n+](-c2ccccc2)cs1`, the growth inhibition was 6.3% in assay [1]; 6.15% in assay [2]; 4.4% in assay [3]; 6.9% in assay [4]; 21.7% in assay [5]; -3.35% in assay [6].
On to `O=c1cc(NCc2cccc([N+](=O)[O-])c2)[nH]c(=O)[nH]1`, for which the growth inhibition in assay [1] is 0.1%; in assay [2], 8.2%; in assay [3], 5.05%; in assay [4], -12.6%; in assay [5] it was -5.5%; in assay [6], 6.6%.
In the case of `COc1cc(CC2COC(=O)C2Cc2ccc(O)c(OC)c2)ccc1O` (configuration not stated), the growth inhibition in assay [1] is -4.85%; in assay [2], 12.1%; in assay [3], 0.35%; in assay [4], -15.8%; in assay [5], 22.4%; in assay [6], 6.4%.
Regarding `CCCCCC(=O)OCC(Br)CBr` (configuration not stated), the growth inhibition in assay [1] was -7.6%; in assay [2] it was -10.6%; in assay [3] it was 22.5%; in assay [4], -23.1%; in assay [5] it was 40.5%; in assay [6] it was 1.1%.
As to `CSc1ccc(NC(=O)COc2ccccc2)cc1`, the growth inhibition in assay [1] was 9.75%; in assay [2], 19.1%; in assay [3], 6.05%; in assay [4], -3.7%; in assay [5], 39.3%; in assay [6], 21.7%.
Regarding `Nc1cc(Cl)cc2c1nc(NCCO)c1ccccc12`, the growth inhibition was 54.7% in assay [1]; 60.3% in assay [2]; 49.1% in assay [3]; 97.9% (active) in assay [4]; 51.6% in assay [5]; 56.5% in assay [6].
Consider `Cn1nnc(CCCl)n1`, for which the growth inhibition was -5.35% in assay [1]; -5.1% in assay [2]; -8.15% in assay [3]; -36.9% in assay [4]; 16.8% in assay [5]; 5.5% in assay [6].
Take `CCCCCN1C(=O)N=NC1=S`: the growth inhibition in assay [1] is 4.65%; in assay [2] it was 8.15%; in assay [3] it was 19.2%; in assay [4], 2.7%; in assay [5], -13.8%; in assay [6], -2.5%.
On to `CCCC(=O)c1c(NOC2OCC(OC(C)=O)C(OC(C)=O)C2OC(C)=O)nc(OC)n(C)c1=O` (configuration not stated), for which the growth inhibition in assay [1] was -24.7%; in assay [2] it was 3.1%; in assay [3], -40.1%; in assay [4], 6.8%; in assay [5], -15.9%; in assay [6] it was -16.6%.
Regarding `COc1ccc(Nc2nc3c(N)cc(C(F)(F)F)cc3nc2-c2ccccc2)cc1OC`, the growth inhibition in assay [1] was 0.5%; in assay [2] it was 0.95%; in assay [3] it was -22.6%; in assay [4] it was -6.8%; in assay [5], -18.6%; in assay [6] it was -7.1%.
As for `Cc1cncc(C)c1`, the growth inhibition is 17.6% in assay [1]; -22.1% in assay [2]; 5.6% in assay [3]; -6.85% in assay [4]; 7.2% in assay [5]; 8.5% in assay [6].
Consider `Cc1nc2c(sc3ccccc3n2C)c2nc3c(sc4ccccc4n3C)c(C)c12`, for which the growth inhibition in assay [1] was -3.95%; in assay [2], -4.2%; in assay [3], 1.45%; in assay [4] it was -24.4%; in assay [5] it was -2.6%; in assay [6], 15.1%.
